# Reference: PubChem BioAssay AID463173 (ICCB-Longwood Screening Facility, Harvard Medical School, 2010)
# In all, about 52,000 compounds went through this assay and about 4,300 (8.3%) were called active. This is one part of a sample in which actives are shown more often than they occur. Values without a mark were called inactive. Rule as the data show it: active = survival mostly below about 52% (no sharp cut-off); inactive = mostly above about 56%.
# System: DeltatarO mutant
# Test: S. aureus survival, RN4220 and DeltatarO strains – OD600, teichoic acid synthesis inhibitors, primary screen (AID 463173)
# Conditions: S. aureus RN4220 wild type/DeltatarO growth, OD600, 18 h, active compounds read low, screened at 18.75 µg/mL (by protocol)
row,Compound,survival
1,Cc1cccc(-c2noc(CN(C(=O)COc3ccc(C(C)C)cc3)C(C)C)n2)c1,11% (active)
2,CCC(CC)C(=O)OCc1cc(=O)n2nc(C3CC3)sc2n1,62%
3,O=C(Nc1sc2c(c1C(=O)NCc1ccccc1)CCCC2)c1cc(=O)c2cc(Cl)ccc2o1,49%
4,COc1ccc(OC)c(S(=O)(=O)Nc2cc3c(cc2C)n(C)c(=O)c(=O)n3C)c1,84%
5,COc1ccc(CC(=O)Nc2ccc3nc(Nc4ccc(OC)cc4)cc(C)c3c2)cc1,55%
6,CCOc1ccc(C(C)C)cc1S(=O)(=O)Nc1cccc(-c2ccc(N3CCOCC3)nn2)c1,87%
7,Cc1ccc(-n2nc(CO)c(C(=O)NCC(c3ccccc3)c3ccccc3)n2)cc1,90%
8,CCOc1ccc(CCNCc2c(C(=O)O)n(Cc3ccc(C)cc3)c3cc(OC)ccc23)cc1,58%
9,CCOc1cc(C(=O)Nc2ccc3oc(-c4ccc(CC)cc4)nc3c2)cc(OCC)c1OCC,41% (active)
10,COc1ccccc1CNC(=O)CCn1c(=O)c2ccccc2n(CC(=O)Nc2ccc(C)cc2Cl)c1=O,77%
11,O=C(Nc1ccccc1C(F)(F)F)C1CCN(S(=O)(=O)Cc2ccccc2)CC1,75%
12,Cc1cc(C)cc(Oc2nc3c(c(=O)n(C)c(=O)n3C)n2Cc2ccc(F)cc2)c1,76%
13,COC(=O)CCNC(=O)NC(CCC(C)C)c1c(-n2cccc2)sc2c1CCN(C)C2 (centres undefined),75%
14,NC(=O)Cn1cc(F)c(=O)[nH]c1=O,87%
15,CCOC(=O)c1c(C)[nH]c(C)c1S(=O)(=O)N1CCCC(C(=O)NCc2cccc(C)c2)C1 (centres undefined),88%
16,COc1ccccc1-c1nnc2n(CCc3ccccc3)c(=O)c3ccccc3n12,69%
17,Cc1ccccc1C(=O)n1nc(-c2ccco2)nc1NCc1ccc(Cl)cc1,80%
18,Cc1ccc(CNC(=O)CC(C)S(=O)(=O)c2cc3c(cc2C)NC(=O)CO3)cc1 (centres undefined),89%
19,Cc1ccccc1-c1nc(CS(=O)CC(=O)N2CCN(c3cc(Cl)ccc3C)CC2)c(C)o1 (centres undefined),30% (active)
20,Cc1c(-c2cccc(NC(=O)Nc3ccccc3)c2)nc2ncccn12,76%
21,COc1cc2ccccc2cc1C(=O)Nc1ccc(Cl)c(-c2nc3ccccc3o2)c1,40% (active)
22,Cc1ccc(CNC(=O)CN2C(=O)C3CCCCN3c3ccc(C(=O)N(C)C)cc32)cc1 (centres undefined),88%
23,Cc1ccc(-c2cc3nccc(-c4cc([N+](=O)[O-])ccc4O)n3n2)cc1,29% (active)
24,Cc1ccc(Cl)cc1N1CCN(C(=O)Cn2cnc3onc(-c4ccc(F)cc4)c3c2=O)CC1,75%

row,Compound,survival
1,Cc1ccc(C)c(OCCn2c(CCNC(=O)C3CCCCC3)nc3ccccc32)c1,59%
2,O=C(Cn1c(SCC(=O)Nc2ccc(F)cc2)nc2ccccc21)NCc1ccc(F)cc1,91%
3,CCOC(=O)c1c(NC(=O)c2noc3c2CC(C(C)(C)C)CC3)sc2c1CCCC2 (centres undefined),66%
4,O=C(NC1CCCCC1)N(Cc1nc2ccccc2c(=O)[nH]1)C1CCCC1,85%
5,O=C1CN(C(=O)c2ccc(S(=O)(=O)N3CCCCC3)cc2)C(c2ccc(F)cc2)c2cc(Br)ccc2N1 (centres undefined),77%
6,CCOC(=O)N1CCN(C(=O)CN(c2cc(C)ccc2OC)S(=O)(=O)c2ccc(C)cc2)CC1,87%
7,Cc1ccc(NC(=O)Cn2c(=O)n(Cc3ccc(C(=O)NCc4ccc5c(c4)OCO5)cc3)c(=O)c3ccccc32)cc1,102%
8,CCC(=O)n1nc(-c2ccccc2)nc1N,104%
9,CCCCCCn1c(/C=C/c2ccccc2)nc2ccccc21,1% (active)
10,CCc1ccccc1NC(c1nnc(-c2cccc(F)c2)o1)c1ccc(F)cc1Cl (centres undefined),96%
11,Cc1cccc(-c2nc3ccccc3n2Cc2ccccc2)c1,0% (active)
12,Cc1cc(C)c(S(=O)(=O)Nc2cc(-c3cn4ccccc4n3)ccc2C)cc1C,56%
13,Cc1ccccc1Cn1nnc2c(=O)[nH]c(C3CCN(C(=O)c4ccccc4)CC3)nc21,17% (active)
14,CCCCNC(=O)CCn1c(=O)c2cccn2c2cccnc21,103%
15,CCN(CC)CCNC(=O)C(=O)NCC(c1cccnc1)N1CCN(c2ccc(F)cc2)CC1 (centres undefined),79%
16,CCc1nnc(NC(=O)CSC2=NC(=O)C(NC(C)=O)C(=O)N2)s1 (centres undefined),99%
17,Cc1cccc(NC(=O)CN2C(=O)C3(SCC(=O)N3c3ccccc3)c3ccccc32)c1 (centres undefined),123%
18,COC(=O)c1c(NC(=O)COc2ccc(C)cc2Br)sc2c1CCCC2,61%
19,CCOC(=O)c1cccc(NC(=O)CCS(=O)(=O)c2ccc(Br)s2)c1,71%
20,COc1ccc(NC(=O)CCS(=O)(=O)c2nc(-c3ccc4c(c3)OCO4)cc(C(F)(F)F)n2)cc1OC,79%
21,CC(C)CCNC(=O)c1ccc2c(c1)N(C)C(=O)c1ccccc1S2,-5% (active)
22,O=C(Nc1ccc(F)cc1)c1oc2ccccc2c1NC(=O)C12CC3CC(CC(C3)C1)C2,96%
23,COc1cccc(NC(=O)C2CCCN(S(=O)(=O)c3cccc4nonc34)C2)c1 (centres undefined),90%
24,Cc1nn(CCCC(=O)NCc2ccc(F)cc2)c(=O)c2c1sc1ccccc12,85%

row,Compound,survival
1,Cc1ccc(NC(=O)Cn2cc(C(=O)C3CCCCC3)c3ccccc32)c(C)c1,78%
2,CCCCCOC(=O)CSc1nc2sc3c(c2c(=O)n1Cc1ccccc1)CC(C)(CC)OC3 (centres undefined),46% (active)
3,COc1cc(Cn2c(=O)sc3ccccc32)ccc1OCCC(C)C,-2% (active)
4,Cc1nc(-c2ccc(F)cc2)sc1CCNC(=O)Cc1ccc(F)cc1,81%
5,CCOc1cccc(NC(=O)CSc2ncc(-c3ccc(Cl)cc3)[nH]2)c1,39% (active)
6,COc1cccc(NC(=O)CSc2nnc(COc3ccc(Cl)cc3)o2)c1,57% (active)
7,Cc1ccc(-n2ncc(C(=O)NCCN3CCC(Cc4ccccc4)CC3)c2C2CCN(C(=O)OC(C)(C)C)CC2)cc1,98%
8,COc1ccc(-c2cc(C(=O)N3CCCCC3C)no2)cc1OC (centres undefined),58% (active)
9,COc1c(C)cccc1C(=O)Nc1ccc(-c2nc3ccccc3s2)c(Cl)c1,68%
10,CCCN1C(=O)c2[nH]nc(-c3ccccc3)c2C1c1cccc(O)c1 (centres undefined),54%
11,CCCCc1nn2c(=O)cc(CN(CC)c3ccccc3)nc2s1,73%
12,CCCCNC(=O)CCCn1c(=O)c2ccccc2n(Cc2cccc(Cl)c2)c1=O,100%
13,COc1ccc(/C=C/c2nc3ccccc3c(=O)n2-c2cccc(C(F)(F)F)c2)cc1,91%
14,O=C(Nc1cccc(NC(=O)c2ccccc2F)c1)c1ccccc1,77%
15,COc1ccc(C2CC(c3c(O)n(C4CCCCC4)c(=O)[nH]c3=O)=Nc3ccccc3S2)cc1 (centres undefined),48%
16,COc1ccc(/C=C/c2nc(C#N)c(NCCc3ccc(OC)c(OC)c3)o2)cc1OC,95%
17,CCOC(=O)c1cc2c(=O)n3ccccc3nc2n(CCOC)c1=NC(=O)c1cc2ccccc2o1,58%
18,Cc1cccc(-c2noc(-c3ccc(N4CCN(C)CC4)c([N+](=O)[O-])c3)n2)c1,22% (active)
19,Cc1ccccc1Cn1c(=O)n(CCc2ccccc2)c(=O)c2ccccc21,64%
20,CN(C)S(=O)(=O)c1ccc(C(=O)NCCSc2c(-c3ccccc3)[nH]c3ccccc23)cc1,68%
21,COc1cccc(NC(=O)CCc2nc3c(C)nn(-c4ccc(C)cc4)c3n(C)c2=O)c1,81%
22,COc1ccccc1C(=O)N1CCC(c2noc(-c3ccc(S(=O)(=O)N4CCCC4)cc3)n2)CC1,98%
23,CC(C)(C)OC(=O)N1CCC(c2c(C(=O)N3CCN(c4ncccn4)CC3)cnn2-c2ccc(F)cc2)CC1,17% (active)
24,Cc1ccc(-c2nc(S(=O)(=O)c3ccc(C)cc3)c(SCC(=O)NC3CCCCC3)o2)cc1,51%

row,Compound,survival
1,CC1=C(C(=O)OCC2CCCCC2)C(c2cccc(F)c2F)CC(=O)N1 (centres undefined),95%
2,COc1ccc(Cl)cc1Nc1ccc2cc(S(=O)(=O)N3CCCCC3)ccc2n1,83%
3,Cc1ccc2sc(N3CCN(C(=O)CCS(=O)(=O)c4ccc(F)cc4)CC3)nc2c1C,115%
4,CCOc1ccccc1CN(CCc1ccc2c(c1)OCO2)Cc1cc(OC)c(OC)cc1OC,56%
5,Cc1ccc(O)c(-c2ccnc3cc(-c4ccc(Cl)cc4)nn23)c1,86%
6,CCOc1cc(Cl)c(S(=O)(=O)n2ccnc2)cc1Cl,73%
7,O=C(c1cc2sccc2n1Cc1ccccc1)N(Cc1ccco1)Cc1cccs1,96%
8,Cc1cc2oc(C(=O)Nc3c(C)n(C)n(-c4ccccc4)c3=O)cc(=O)c2cc1C,78%
9,Cc1cc(Br)ccc1NC(=O)CN1C(=O)c2cccnc2Sc2ccccc21,90%
10,CCc1ccc2[nH]c3nc(SCC(=O)OC(C)C)nnc3c2c1,108%
11,CCc1cnc2c(c1SCC(=O)NCc1ccc(F)cc1)c(=O)n(C)c(=O)n2C,119%
12,CCOC(=O)c1c(C)[nH]c(C)c1S(=O)(=O)N1CCCC(C(=O)NCc2cccc(OC)c2)C1 (centres undefined),78%
13,CCC(=O)C1C(=O)CC(C)(C)CC1=O,103%
14,COc1ccccc1Cc1nc2ccccc2nc1SCC(=O)NCc1ccccc1Cl,135%
15,O=C(Nc1cc2c(cc1C(=O)c1ccccc1Cl)OCCO2)c1ccccc1,113%
16,CCC(Sc1nc2ccccc2c2nc(-c3ccccc3)nn12)C(=O)Nc1cccc(OC)c1 (centres undefined),94%
17,Cc1cc(C)cc(-n2ccnc2SCC(=O)Nc2nc3ccc(C)cc3s2)c1,52% (active)
18,CCOc1ccccc1CNC(=O)c1[nH]c2ccccc2c1Sc1ccccc1,72%
19,Cc1ccc(C(C)C)c(OCC(=O)Nc2ccc3c(c2)nc(CCNC(=O)c2ccco2)n3C)c1,54%
20,COc1ccc(N(CC(C)C)S(=O)(=O)c2nnc(NC(=O)c3cccs3)s2)cc1,42% (active)
21,O=C(CSc1nc2c(c(=O)[nH]1)CCCC2)Nc1ccccc1C(F)(F)F,58%
22,Cc1cccc(Cn2ccn(Cc3ccc(Cl)cc3)c(=O)c2=O)c1,121%
